Here are results for six molecules from PubChem BioAssay (NCI).

Assay [1] can be described thus: NCI Yeast Anticancer Drug Screen. Data for the rad50 strain (AID 155).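 Note: 0% = growth of vehicle-only cultures of the same strain.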 Conditions: S. cerevisiae rad50 strain growth inhibition, stronger effect = higher value. In outline:
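Relative growth inhibition (compound vs vehicle) was measured in yeast with a defined repair-gene alteration.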

A short description of assay [2]: NCI Yeast Anticancer Drug Screen. Data for the mec2-1 strain (AID 157). The settings on record: S. cerevisiae mec2-1 strain, stronger effect = higher value. In outline: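 Each compound was tested on mec2-1 yeast, a strain altered in DNA damage repair or cell cycle control. Growth inhibition is reported relative to vehicle.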
The nature of assay [3]: NCI Yeast Anticancer Drug Screen. Data for the sgs1 mgt1 strain (AID 161).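 Note: 0% = growth of cultures given vehicle only.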 Conditions: S. cerevisiae sgs1 mgt1 strain, stronger effect = higher value. In short, it runs like this:
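Inhibition of yeast growth, normalised to vehicle-treated controls, is reported for a strain bearing genetic alterations in DNA damage repair.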

Assay [4] can be described thus: NCI Yeast Anticancer Drug Screen. Data for the cln2 rad14 strain (AID 165).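 Note: 0% = growth equal to vehicle treated cultures.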 Conditions: S. cerevisiae cln2 rad14 strain, stronger effect = higher value. In outline:
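Test compounds were added to cln2 rad14 yeast cultures; inhibition of growth was then determined by comparison with vehicle treatment.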

Assay [5] is described as follows: NCI Yeast Anticancer Drug Screen. Data for the bub3 strain (AID 167). The settings on record: S. cerevisiae bub3 mutant strain, stronger effect = higher value. In short, it runs like this:
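Screening used yeast with an engineered genetic alteration affecting cell cycle control. Compound-exposed cultures were compared with vehicle cultures, and reduced growth was taken as inhibition.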

A short description of assay [6]: NCI Yeast Anticancer Drug Screen. Data for the mlh1 rad18 strain (AID 175). Conditions: S. cerevisiae mlh1 rad18 strain growth inhibition, stronger effect = higher value. In outline:
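Inhibition values reflect reduced growth of mutant yeast versus vehicle-treated controls following compound exposure; the mutations affect DNA damage repair.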

The mark [7] stands for this setting: at 5.0 µM (retest, dose inferred, filed as 0.5).
Setting [8] is: at 50.0 µM (retest, dose inferred, filed as 5.0).

Structures are written as SMILES. The panel holds about 79,000 compounds, 15% with a hit somewhere; the sample as a whole holds those more often. Unmarked numbers belong to inactive results. The source made the active and inactive calls. Cut-off read from the data, not from the text of the source: active = growth inhibition above about 70%; inactive = the rest.

Take `Cc1ccc(SCc2ccccc2Cl)nn1`: the growth inhibition in assay [1] (setting [7]) is -2%; in assay [1] (setting [8]) it was 3%; in assay [1] (at 50.0 µM), 6.6%; in assay [2] (setting [7]) it was -9%; in assay [2] (setting [8]), 11%; in assay [2] (at 50.0 µM), -2.15%. The growth inhibition in assay [3] (setting [7]) is -8%; in assay [3] (setting [8]) it was 17%; in assay [3] (at 50.0 µM), -2.3%; in assay [4] (setting [7]) it was 3%; in assay [4] (setting [8]), 20%; in assay [4] (at 50.0 µM), 31.1%. Also, the growth inhibition in assay [5] (setting [7]) is 6%; in assay [5] (setting [8]), 34%; in assay [5] (at 50.0 µM), 15.4%; in assay [6] (setting [7]), -1%; in assay [6] (setting [8]), 19%; in assay [6] (at 50.0 µM), 4.75%.

In the case of `S=C(NCCc1ccccn1)N/N=C/c1ccccn1`, the growth inhibition was 10% in assay [1] (setting [7]); 99% (active) in assay [1] (setting [8]); 76.5% (active) in assay [1] (at 50.0 µM); -1% in assay [2] (setting [7]); 99% (active) in assay [2] (setting [8]); 84.9% (active) in assay [2] (at 50.0 µM). Moreover, the growth inhibition in assay [3] (setting [7]) is 7%; in assay [3] (setting [8]) it was 98% (active); in assay [3] (at 50.0 µM), 88.3% (active); in assay [4] (setting [7]), -3%; in assay [4] (setting [8]) it was 97% (active); in assay [4] (at 50.0 µM), 89.8% (active). Besides, the growth inhibition in assay [5] (setting [7]) was -17%; in assay [5] (setting [8]), 99% (active); in assay [5] (at 50.0 µM), 90.4% (active); in assay [6] (setting [7]) it was 28%; in assay [6] (setting [8]), 99% (active); in assay [6] (at 50.0 µM), 91.5% (active).

As to `CN(C)CCOC1OCN(C)CC1(C)C` (stereo not drawn), the growth inhibition in assay [1] (setting [7]) is 0%; in assay [1] (setting [8]) it was -12%; in assay [1] (at 50.0 µM) it was 4.55%; in assay [2] (setting [7]), 0%; in assay [2] (setting [8]), -7%; in assay [2] (at 50.0 µM), 7.2%. Also, the growth inhibition in assay [3] (setting [7]) is -1%; in assay [3] (setting [8]) it was -8%; in assay [3] (at 50.0 µM), -0.9%; in assay [4] (setting [7]), 1%; in assay [4] (setting [8]), -15%; in assay [4] (at 50.0 µM) it was 36.1%. Moreover, the growth inhibition in assay [5] (setting [7]) is -2%; in assay [5] (setting [8]) it was -3%; in assay [5] (at 50.0 µM), -3.75%; in assay [6] (setting [7]) it was 2%; in assay [6] (setting [8]), -12%; in assay [6] (at 50.0 µM), -1.05%.

With `CCCC(C(=O)OCCN1CCCC1(C)C)C1CCCC1` (stereo not drawn), the growth inhibition in assay [1] (setting [7]) was 17%; in assay [1] (setting [8]), 38%; in assay [1] (at 50.0 µM), 41%; in assay [2] (setting [7]) it was 10%; in assay [2] (setting [8]) it was 46%; in assay [2] (at 50.0 µM), 39%. In addition, the growth inhibition in assay [3] (setting [7]) is 24%; in assay [3] (setting [8]), 58%; in assay [3] (at 50.0 µM) it was 48%; in assay [4] (setting [7]) it was 29%; in assay [4] (setting [8]), 58%; in assay [4] (at 50.0 µM), 70.7% (active). For the same molecule, the growth inhibition in assay [5] (setting [7]) was 45%; in assay [5] (setting [8]), 62%; in assay [5] (at 50.0 µM) it was 36.5%; in assay [6] (setting [7]) it was 36%; in assay [6] (setting [8]), 68%; in assay [6] (at 50.0 µM), 40%.

In the case of `CC(=O)c1c2c(cc3c1CC1(C3)Cc3cc4c(c(C(=O)O)c3C1)CCC4)CCC2` (stereo not drawn), the growth inhibition in assay [1] (setting [7]) was 53%; in assay [1] (setting [8]), 94% (active); in assay [1] (at 50.0 µM), 84% (active); in assay [2] (setting [7]) it was 56%; in assay [2] (setting [8]), 96% (active); in assay [2] (at 50.0 µM) it was 79.8% (active). Further, the growth inhibition was 65% in assay [3] (setting [7]); 97% (active) in assay [3] (setting [8]); 89.6% (active) in assay [3] (at 50.0 µM); 70% (active) in assay [4] (setting [7]); 95% (active) in assay [4] (setting [8]); 84.2% (active) in assay [4] (at 50.0 µM). In addition, the growth inhibition was 63% in assay [5] (setting [7]); 95% (active) in assay [5] (setting [8]); 83.5% (active) in assay [5] (at 50.0 µM); 73% (active) in assay [6] (setting [7]); 96% (active) in assay [6] (setting [8]); 83.4% (active) in assay [6] (at 50.0 µM).

For the molecule `CCN(CC)C(=O)CCCCC(=O)OC(C)C`, the growth inhibition is 0% in assay [1] (setting [7]); -12% in assay [1] (setting [8]); -2.2% in assay [1] (at 50.0 µM); -2% in assay [2] (setting [7]); -2% in assay [2] (setting [8]); -1.1% in assay [2] (at 50.0 µM). Further, the growth inhibition in assay [3] (setting [7]) was -6%; in assay [3] (setting [8]) it was -12%; in assay [3] (at 50.0 µM), -24%; in assay [4] (setting [7]), -7%; in assay [4] (setting [8]), -1%; in assay [4] (at 50.0 µM) it was 86.2% (active). In addition, the growth inhibition is -3% in assay [5] (setting [7]); -10% in assay [5] (setting [8]); -7.2% in assay [5] (at 50.0 µM); -1% in assay [6] (setting [7]); -11% in assay [6] (setting [8]); 21.9% in assay [6] (at 50.0 µM).
